Screening data (PubChem)
This excerpt belongs to a sample that is enriched for hits.
VDR inh: inhibitors of human vitamin D receptor | P11473 | VDR-SRC2-3 peptide fluorescence polarization, 2 h | Potency, µM, for inactives: max response, negative = inhibition, most hits filed as inhibitors | 0.93% of 400,000 active | AID 504847; note: % is set by controls: 0 for no effect and ±100 for the full control effect
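Two reagent solutions held at 4 deg C in the dark were dispensed, compounds pinned at 23 nl, and the mixture incubated 2 h at room temperature. Read-out: fluorescence polarization of VDR–SRC2-3 peptide binding.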
12-LOX inh: inhibitors of human 12S-lipoxygenase ALOX12. P18054. purified 12hLO, xylenol orange hydroperoxide absorbance. Potency, µM (series often up to 108 µM), for the others: at the top dose activity change, negative = inhibition, usual class: inhibitors. 1.1% of 580,000 active. AID 1671190; note: % is set by controls: 0 for no effect and ±100 for the full control effect
Target sequence (P18054 whole entry, looked up): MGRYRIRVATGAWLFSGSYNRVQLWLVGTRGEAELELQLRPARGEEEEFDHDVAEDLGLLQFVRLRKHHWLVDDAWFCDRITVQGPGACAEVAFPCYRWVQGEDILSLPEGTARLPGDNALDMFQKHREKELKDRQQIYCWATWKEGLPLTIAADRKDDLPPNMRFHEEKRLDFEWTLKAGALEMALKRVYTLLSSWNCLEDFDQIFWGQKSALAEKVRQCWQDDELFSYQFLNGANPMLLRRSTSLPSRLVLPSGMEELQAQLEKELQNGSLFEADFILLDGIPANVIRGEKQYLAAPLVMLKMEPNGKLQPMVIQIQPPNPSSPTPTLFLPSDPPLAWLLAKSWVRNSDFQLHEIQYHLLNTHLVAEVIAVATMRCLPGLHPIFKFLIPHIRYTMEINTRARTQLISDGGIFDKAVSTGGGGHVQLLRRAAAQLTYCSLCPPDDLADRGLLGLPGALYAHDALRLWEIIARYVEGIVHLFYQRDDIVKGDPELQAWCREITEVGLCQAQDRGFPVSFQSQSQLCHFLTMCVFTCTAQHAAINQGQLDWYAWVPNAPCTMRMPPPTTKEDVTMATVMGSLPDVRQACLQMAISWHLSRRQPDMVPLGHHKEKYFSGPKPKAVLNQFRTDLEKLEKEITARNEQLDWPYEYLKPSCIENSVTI
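Purified human 12hLO at 150 nM in 25 mM Hepes, 0.01% Triton X-100, pH 7.0, preincubated 15 min at room temperature with compound. Reaction started with 40 uM arachidonic acid, 30 min at room temperature. Hydroperoxide measured by Fe-xylenol orange, 573/405 nm absorbance ratio.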
G9a inh: G9a (human) methyltransferase inhibition; 8.8% of 350,000 active; G9a H3K9 monomethylation, AlphaScreen, 2 h; Potency, µM (series often up to 102 µM), inactives show at the highest dose activity, negative = inhibition, usual class: inhibitors; Q96KQ7; note: % is set by controls: 0 for no effect and ±100 for the full control effect; nearly all actives have a fitted effect of over 75% in size
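Compounds were preincubated with 20 nM G9a for 15 min, after which biotinylated H3K9 peptide (500 nM) and SAM (20 uM) started a 2 h room-temperature reaction. Monomethylated product was quantified by antibody-based AlphaScreen chemiluminescence.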
GRP78 ERSR act: induces the endoplasmic reticulum stress response in human glioma cells. U87-MG GRP78 promoter luciferase reporter, 16 h. Potency, µM, without a hit: at the highest dose activation, most hits filed as activators. 0.02% of 420,000 active. AID 602332; note: series mostly up to about 76 µM; % of control where 0% means no effect; nearly all actives have a fitted effect of over 35% in size
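Stably transfected U87-MG human glioma cells carrying a GRP78-based luminescent sensor were seeded at 1000 cells/well, pin-dosed with compounds and incubated 16 h. Luciferase reagent was then added, and end-point luminescence was read after 10 min at room temperature.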
Sfp PPTase inh: inhibitors of Bacillus subtilis Sfp phosphopantetheinyl transferase; Potency, µM, without a hit: largest response in the series, negative = inhibition, most hits filed as inhibitors; 3.5% of 310,000 active; Q9F4F7; Biochemical Sfp PPTase activity, qHTS;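 note: the enzyme is Sfp with the accession as filed and its product quenches rhodamine fluorescence; 0% = enzyme reaction without inhibitor and -100% = no enzyme wells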
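Compounds were incubated with enzyme (final 15 nM) for 15 min at room temperature before substrate addition started the reaction. Fluorescence at 525 nm excitation, 598 nm emission was recorded immediately and after 30 minutes.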
* marks the source's active call; other numbers are inactive results; ? = inconclusive; . = not tested or not shown; [ ] = dose if it differs, or a comment. Calls come from the whole dose curve; as a rule, active = well fitted curve in the direction sought with a large enough effect; inconclusive = small, poorly fitted or top-dose-only effect, or another doubt; inactive = no such curve, though single readings can be large; an effect the other way counts as inactive or inconclusive. Potency is the fitted concentration of half-maximal effect.

SMILES | VDR inh | 12-LOX inh | G9a inh | GRP78 ERSR act | Sfp PPTase inh
O=C1c2c([N+](=O)[O-])cc([N+](=O)[O-])cc2S(=O)N1Cc1ccccc1 (configuration not stated) | ? | ? | 0.891µM* | -4.8% | 50.1µM*
COCCOc1ccc(C(C)NC(=O)Cc2cccs2)cc1OC (configuration not stated) | . | -45.2% | . | . | .
CCN(CC)Cc1nc(C2(O)CCN(Cc3ccccc3C(F)(F)F)CC2)cs1 | . | 14.9%[176 µM] | . | . | .
Cn1c(-c2ccc(Cl)cc2)cc2ccccc21 | . | -10.4% | . | . | .
CN1C(=O)N(C)c2cccc3cccc1c23 | 8.6% | 29.6% | 20.1%[2.33 µM] | -5.5% | 9.5%
CCCCC(c1nnnn1CC1CCCO1)N1CCN(c2nc3ccccc3s2)CC1 (configuration not stated) | -14.4% | ? | 28.2µM* | -3.8% | -9.8%
O=C(c1cc(-c2ccccc2Cl)nc2ccccc12)N1CCN(c2ccccc2O)CC1 | -17.2% | ? | 56.2µM* | -5.3% | .
O=C(C1=C(O)C(=O)N(CC2CCCO2)C1c1ccccc1[N+](=O)[O-])c1ccco1 (configuration not stated) | -7.3% | ? | 35.5µM* | -0.6% | -6.9%
CC(Sc1nnc2ccccn12)C(=O)c1ccc(Br)cc1 (configuration not stated) | . | 10.3% | . | . | .
COc1ccccc1C1CC(=O)Oc2cc(C)c(Cl)cc21 (configuration not stated) | ? | 39.8µM* | 63.5% | -0.9% | -22.1%
O=C1C(=O)N(CCOCCO)C(c2ccccn2)/C1=C(\O)c1ccccc1 (configuration not stated) | 0.4% | ? | 17.8µM* | -1.4% | -11.8%
COc1ccccc1C1(CC(=O)N2CCOCC2)CCOC(C(C)C)C1 (configuration not stated) | -1.8% | 0.0% | 50.1µM* | -1.5% | -14.5%
O=C(Cc1ccccc1)NNC(=O)Cc1ccccc1 | 16.1% | 0.6% | -24.4%[59 µM] | -1.9% | 5.8%
CC1CCCN(C(=O)CCN2CCN(CCc3ccccc3)CC2)C1 (configuration not stated) | . | 6.1% | . | . | .
CSc1ccc(Cl)c(C(=O)N(C)CC(=O)Nc2ccc(N3CCOCC3)cc2)c1 | 4.1% | -11.3% | 35.5µM* | -3.4% | .
COc1ccc(N2CCN(S(=O)(=O)c3ccc(-c4ccno4)cc3OC)CC2)cc1 | 13.0% | -25.8% | 10µM* | -3.0% | .
Cc1n[nH]c(=O)c2c(NC(=O)COC(=O)c3cccc(OC(F)F)c3)oc(C)c12 | 2.9% | -13.8% | 10µM* | -3.2% | .
Cc1nnc(N/N=C/c2ccccc2F)n1N | -5.1% | -3.6% | 10.8% | 0.4% | -7.3%
CC(=O)Oc1cccc2c1C(=O)c1c(OC(C)=O)cc(C(=O)O)cc1C2=O | ? | -16.0% | 3.55µM* | -2.7% | -0.1%
O=C(NC(=S)Nc1cccnc1)c1ccccc1 | -1.0% | ? | 79.4µM* | 3.2% | 79.4µM*
COc1ccc(C(=O)Nc2ccncc2)cc1OC | -6.7% | 4.2% | -11.4%[12.7 µM] | -2.4% | -9.0%
Cc1ccc(NC(=O)c2cccc(NC(=O)/C=C/c3ccco3)c2)cc1C | 12.7% | 39.8µM* | ? | 6.2% | 1.7%
O=C(O)c1ccc(N2CC3CC(C2)c2cccc(=O)n2C3)c(NC(=S)Nc2ccc(Cl)cc2Cl)c1 (configuration not stated) | ? | ? | 10µM* | -5.0% | 50.1µM*
C=CCNCc1ccccc1OC | . | -4.2% | . | . | .
COc1ccc(CCc2nnc(NC(=O)c3ccccc3)s2)cc1 | . | -10.9% | . | . | .
SMILES | VDR inh | 12-LOX inh | G9a inh | GRP78 ERSR act | Sfp PPTase inh
O=C(CN1C(=O)c2ccccc2C1=O)Nc1ccccc1C(F)(F)F | 0.6% | 3.3% | 21.0% | -1.9% | 2.9%
CCc1ccc(S(=O)(=O)N2CCSC2c2ccc(OC)c(Br)c2)cc1 (configuration not stated) | . | -23.8% | . | . | .
Cc1[nH]nc(SCC(=O)N2CCCC2)c1[N+](=O)[O-] | -21.8% | 22.5% | 3.7%[59 µM] | 5.9% | -4.9%
O=C(NC(=S)N1CCCC1)c1cccc([N+](=O)[O-])c1 | -5.5% | 98.6% | 79.4µM* | -2.0% | 1.5%
O=C(c1cccc(N2C(=O)C3C4C=CC(C4)C3C2=O)c1)N1CCN(c2ccc(F)cc2)CC1 (configuration not stated) | 15.7% | -19.7% | 4.0% | 3.6% | 17.4%
C=CCn1c(C)csc1=Nc1ccccc1C | -5.7% | -16.0% | 50.1µM* | 1.4% | 16.7%
Cc1ccc2c(c1)C(c1ccc(F)cc1)N(C(=O)CCc1ccccc1)CC(=O)N2 (configuration not stated) | . | -13.5% | . | . | .
COc1cccc2c(=O)c(C(=O)O)c[nH]c12 | -11.1% | -15.6% | 22.4µM* | 4.3% | -10.2%
COc1ccc(-c2c(C)nn3c(C(F)(F)F)cc(-c4ccc(Br)cc4)nc23)cc1 | 9.2% | ? | ? | . | .
O=C(Cc1c[nH]c2ccccc12)OCc1c(Cl)cccc1Cl | . | -19.8% | . | . | .
CC(NC(=O)c1ccc(N(C)C)c([N+](=O)[O-])c1)c1ccc(-n2ccnc2)cc1 (configuration not stated) | -3.4% | 15.3% | 79.4µM* | -1.0% | 13.0%
CC(C)c1nnc(NC(=O)C2CCN(C(=O)c3ccco3)CC2)s1 | -20.1% | ? | 31.6µM* | -1.1% | -25.2%
CC1(C)C2CCC1(C(=O)Nc1ccc(F)c(F)c1)C(=O)C2 (configuration not stated) | . | 8.8% | . | . | .
COc1ccc(C2CC(c3ccc4ccccc4c3)=NN2C(=O)CNC2CCCCC2)cc1 (configuration not stated) | 3.1% | 44.7µM* | 10µM* | -11.3% | -63.6%
N#Cc1cn(CC(=O)NCCc2c[nH]c3ccccc23)c2ccccc12 | -0.6% | ? | 0.891µM* | -1.0% | 4.5%
CCC1(C)Cc2c(C#N)c(N)n(-c3ccccc3)c(=S)c2CO1 (configuration not stated) | -24.7% | ? | 3.4% | -3.1% | 9.8%
CSc1nsc(/C=C/Nc2ccc(O)cc2C)c1C#N | -13.7% | 35.5µM* | 7.94µM* | -5.4% | -78.1%
CN(CC(=O)NC1(C#N)CCCCCC1)Cc1ccc(C(F)(F)F)cc1 | . | 9.7% | . | . | .
CCOc1ccc(C(C)NC(=S)NCc2ccc(Cl)cc2)cc1 (configuration not stated) | -17.6% | 39.8µM* | 24.9% | 0.7% | 41.3%
CCCCN1/C(=C/c2cccc[n+]2C)Sc2cc(NC(C)=O)ccc21 | -18.3% | ? | 44.7µM* | -1.5% | -6.6%
CCOC(=O)c1c(-c2cc(OC)c(OC)c(OC)c2)csc1N | . | -17.2% | . | -4.6% | .
Cc1ccc(C2C(/C=C3/SC(=S)NC3=O)=C(c3cccs3)Oc3ccccc32)cc1 (configuration not stated) | 1.5% | ? | 31.6µM* | 0.4% | -8.3%
CC(C)c1nc2oc3c(N(CCO)Cc4ccccc4)ncnc3c2c2c1CCC2 | . | 8.6% | . | . | .
